Source: PubChem BioAssay (National Center for Advancing Translational Sciences (NCATS))
HT1080-NT tox = kills 2HG-producing HT-1080-NT fibrosarcoma cells. actives 1.6% (n = 360,000). AID 686970. Potency, µM (highest dose often 46.1 µM), without a hit: top-dose activity, negative = less viability, most hits filed as cytotoxic. HT-1080-NT fibrosarcoma viability, CellTiter-Glo ATP luminescence, 48 h;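 also: NT is the 2HG producing partner of a matched IDH1 knockdown line; 0% = DMSO-treated cells and -100% = media-only wells without cells; nearly all actives have a fitted effect of over 55% in size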
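750 cells/well, RPMI + 5% FBS; 2 h settle, compound pin-transfer, 48 h at 37 degrees C. CellTiter-Glo 10 min RT, luminescence. Normalized to DMSO and media-only wells.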
TDP1 cell noCPT = qHTS for Inhibitors of human tyrosyl-DNA phosphodiesterase 1 (TDP1): qHTS in cells in absence of CPT; DT40 Tdp1-/- hTDP1 cells, no CPT, ATP luminescence, 48 h; Potency, µM (doses to about 46.2 µM), inactives show at the highest dose activity change, negative = growth inhibition, actives largely listed as inhibitors; actives 15% (n = 420,000); AID 686978, 2013; also: nearly all actives have a fitted effect of over 55% in size
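No-CPT arm: Tdp1-/-;hTDP1 DT40 cells (400/well) plus compounds, incubated ≥48 hr at 37 °C. Readout CellTiter-Glo luminescence.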
KB-V1 cytotox = KB-V1 MDR subline cytotoxicity; Potency, µM (top dose mostly 46.1 µM), actives largely listed as cytotoxic; actives 3.4% (n = 400,000); KB-V1 MDR cells viability, CellTiter-Glo, 72 h; AID 1347076; also: nearly all actives have a fitted effect of over 60% in size
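Compound-treated KB-V1 multidrug-resistant cells, 72 h, 37 degrees C; viability by CellTiter-Glo. Fitted qHTS curves give the values.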
DT40 TDP1 CPT = DT40-hTDP1 cell growth loss with CPT | chicken DT40 Tdp1-/-;hTDP1 cells + 20 nM CPT, ATP luminescence, 48 h | Potency, µM (doses to about 46.2 µM), without a hit: at the highest dose activity change, negative = growth inhibition, most hits filed as inhibitors | actives 12% (n = 420,000) | AID 686979; also: nearly all actives have a fitted effect of over 55% in size
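Chicken DT40 Tdp1-/- cells complemented with human TDP1, 400 cells/well, exposed to compounds plus 20 nM camptothecin for at least 48 h at 37 C; viability read as ATP content by CellTiter-Glo luminescence.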
HT1080 IDH1KD tx = kills HT-1080 cells with IDH1 knockdown; HT-1080 IDH1 knockdown viability, ATP luminescence, 48 h; Potency, µM (series often up to 46.1 µM), inactives show top-dose activity, negative = toxicity, most hits filed as cytotoxic; actives 2% (n = 360,000); AID 686971;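 also: 0% = DMSO wells and -100% = cell-free medium wells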
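% activity derives from luminescence (CellTiter-Glo), normalised to DMSO and no-cell wells. HT-1080-IDH1KD cells, 750/well, had 48 h compound exposure at 37 °C.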
KB-3-1 tox = KB-3-1 parental cell cytotoxicity; Potency, µM (titrated, usually from 46.1 µM), usual class: cytotoxic; actives 1.4% (n = 400,000); KB-3-1 viability, CellTiter-Glo ATP luminescence, 72 h; also: nearly all actives have a fitted effect of over 60% in size
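Cytotoxicity measured as CellTiter-Glo luminescence after 72 h at 37 C. Compound titrations were pinned onto drug-naive KB-3-1 parental adenocarcinoma cells grown in DMEM with 10% FBS, and normalized data fitted to concentration-response curves.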
An asterisk follows results filed as active; i = inactive; ? = inconclusive; / = no result given; [ ] = another dose, or the depositor's remark. The list is not random: actives were taken first. Their share in the collection is about 19%. Calls follow the shape of the dose curve; as a rule, active = well fitted curve in the direction sought with a large enough effect; inconclusive = small, poorly fitted or top-dose-only effect, or another doubt; inactive = no such curve, though single readings can be large; an effect the other way counts as inactive or inconclusive. Unless noted, % is scaled to controls: 0 for no effect and ±100 for the full control effect; potency is read from the fitted curve at half-maximal effect.

SMILES	HT1080-NT tox	TDP1 cell noCPT	KB-V1 cytotox	DT40 TDP1 CPT	HT1080 IDH1KD tx	KB-3-1 tox
COCc1cc(N2CCOCC2)nc(-c2ccccc2)n1	-6%	?	i	23µM*	-2%	i
CCCCn1nnnc1C(c1ccccc1)N1CCN(C(=O)c2ccco2)CC1 (stereo unspecified)	14%	-20%	i	-5%	3%	i
CCC(C)[C@H](NC(=O)N1CC(=O)Nc2ccccc21)C(=O)Nc1ccccc1C (stereo partly specified)	?	?	i	16µM*	?	?
COc1ccccc1CCNC(=O)Cn1ccc2cc(S(=O)(=O)N3CCCCC3)ccc21	/	?	i	?	/	i
C=C1CCN([C@H](C(=O)OCc2cccc(C)c2)C(C)C)S(=O)(=O)c2ccccc21	0%	15µM*	?	?	0%	?
Nc1ncnc(N2CCc3ccccc32)c1[N+](=O)[O-]	-5%	7.3µM*	13µM*	5.8µM*	6%	?
CCN1C(=O)[C@H]2[C@@H](c3ccc(C)cc3)N3C(=O)N(c4ccc(OC)cc4)C(=O)[C@@]3(C)[C@H]2C1=O	-17%	-4%	i	-1%	1%	i
CCc1ccc(C(=O)C(C)OC(=O)Cc2n[nH]c(=O)c3ccccc23)cc1 (stereo unspecified)	?	7.3µM*	?	6.5µM*	13µM*	9.2µM*
COC(=O)c1ccc2nc(NC(=O)CCS(=O)(=O)c3ccccc3)sc2c1	-7%	9.2µM*	i	8.2µM*	-2%	i
Cc1cccc(-c2noc(CN(C(=O)C(c3ccccc3)c3ccccc3)C(C)C)n2)c1	-3%	16µM*	?	?	-9%	i
C=CCNC(=O)c1cn(CC)c2cc(N3CCN(C(=O)c4ccco4)CC3)c(F)cc2c1=O	-1%	15µM*	?	23µM*	-5%	i
CCC1NC(C(=O)O)Cc2c1[nH]c1ccccc21 (stereo unspecified)	-13%	9.2µM*	i	7.3µM*	1%	i
O=C(OCC(=O)N1CCC(Cc2ccccc2)CC1)c1ccccc1O	-6%	29µM*	i	?	11%	i
Cc1ccc(-n2nc3c(c2NC(=O)CC(C)C)CS(=O)(=O)C3)c(C)c1	0%	-1%	i	4%	5%	i
COc1cccc(C(=O)NCCc2csc(-c3ccc(Cl)cc3)n2)c1	/	?	i	16µM*	/	i
COc1cccc(-c2c(C(=O)O)cc(O)c3ccc(OC)cc23)c1	3%	-10%	i	6%	-1%	i
O=C(Nc1cccc(NC(=O)c2cc([N+](=O)[O-])ccc2Cl)n1)c1cc([N+](=O)[O-])ccc1Cl	?	9.2µM*	15µM*	7.3µM*	12µM*	18µM*
COc1ccc(OCC(O)CN2CCC(CN3C(=O)c4cccc5cccc(c45)C3=O)CC2)cc1 (stereo unspecified)	23µM*	21µM*	i	13µM*	?	i
COc1ccc(N2CCN(c3ncnc4c3[nH]c3ccccc34)CC2)cc1	-9%	2.3µM*	i	3.7µM*	-12%	i
CCOC(=O)c1c(C)n(-c2ccc(C)cc2)c2c(C(C(C)=O)C(=O)O)c(Br)c(O)c(O)c12 (stereo unspecified)	?	23µM*	i	23µM*	-19%	i
CCOC(=O)c1cnc2ccc(OCC)cc2c1N1CCN(c2ccccc2)CC1	-31%	26µM*	?	21µM*	?	?
CC(C)(C)NC(=O)NC(=O)CN1CCN(c2ccc(O)cc2)CC1	-5%	?	?	-21%	-3%	21µM*
CCC(C)(C)n1nnnc1C(c1ccncc1)N1CCC(C)CC1 (stereo unspecified)	3%	-3%	i	-17%	1%	i
Cc1noc(C)c1COc1ccc(C(=O)Nc2ncccc2O)cc1	0%	?	?	?	0%	i
O=C(c1ccccc1)C(CN1CCCCC1)c1ccccc1 (stereo unspecified)	2.6µM*	2.1µM*	15µM*	1.8µM*	10µM*	5.8µM*
SMILES	HT1080-NT tox	TDP1 cell noCPT	KB-V1 cytotox	DT40 TDP1 CPT	HT1080 IDH1KD tx	KB-3-1 tox
Cc1nc(C)c2c(=O)cc(-c3ccccc3)[nH]c2n1	10µM*	5.6µM*	3.2µM*	4.5µM*	8.9µM*	7.1µM*
CC(NC(=O)c1ccco1)C(c1cccs1)N1CCN(c2ccccc2F)CC1 (stereo unspecified)	-27%	?	i	?	5%	i
Cc1ccccc1-c1nc2ccccc2c(=O)o1	1%	16µM*	i	?	-3%	i
Nc1c(C(=O)Nc2ccc(C(=O)O)cc2)sc2nc3c(cc12)CCCC3	/	?	i	-4%	/	i
CNc1ccc(C=O)cc1Br	/	-23%	i	-6%	/	i
CC(C)NC(=O)CSc1nc2ccccc2n1CC(=O)N1CCc2ccccc21	7%	-6%	i	-20%	1%	i
S=C(Nc1ccc(Oc2ccc(NC(=S)NC3CCCCC3)cc2)cc1)NC1CCCCC1	6%	?	16µM*	?	-16%	?
O=C(O)CN1C(=O)C2(OCCCO2)c2ccccc21	13%	5%	i	2%	4%	i
CC1CC(C)CN(S(=O)(=O)N2CCC(C(=O)NCCC3=CCCCC3)CC2)C1 (stereo unspecified)	5%	-7%	?	-4%	4%	i
CCCCNC(=S)N=Nc1c(O)n(Cc2ccccc2)c2ccccc12	1%	2.6µM*	i	16µM*	3%	i
O=C(OCc1cn([C@@H]2C[C@H](c3ccccc3)N(Cc3cccs3)C[C@H]2O)nn1)c1ccccc1	0%	-27%	i	-12%	5%	i
Cc1cc(=O)[nH]c(SCC(=O)Nc2nc(-c3ccccc3)cs2)n1	2%	-7%	i	-14%	-1%	i
O=C(CCCN1C(=O)c2ccccc2C1=O)Nc1cccc(S(=O)(=O)NC2=NCCC2)c1	10%	-4%	i	6%	3%	i
Cc1ccc(S(=O)(=O)NC(C)C(c2cccs2)N2CCN(C)CC2)cc1 (stereo unspecified)	-10%	-12%	i	-14%	0%	i
